Assay [1] is described as follows: qHTS assay to identify small molecule that activate the aryl hydrocarbon receptor (AhR) signaling pathway - cell viability counter screen (AID 743086). Also: series mostly up to about 70 µM; nearly all actives have a fitted effect of over 45% in size. The method in brief: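 Cytotoxicity counter screen: CellTiter-Fluor signal (30 min, 37 C) in 4000 HepG2 cells/well carrying the DRE-luciferase reporter, following 24 h compound exposure at 37 C.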
Background: qHTS replaces the single test concentration by a dilution series.

In assay [2] the target is Peroxisome proliferator-activated receptor gamma (Homo sapiens) (UniProt P37231). Description: qHTS assay to identify small molecule agonists of the peroxisome proliferator-activated receptor gamma (PPARg) signaling pathway (AID 743094; active = well fitted activation curve with a large enough effect in the signal ratio in the repeat runs, not every such curve was filed as active; the % refers to the signal ratio). The method in brief: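 Fluorescence-based beta-lactamase readout in HEK293H PPARg UAS-bla cells after 17 h compound exposure (37C) and 1 h B/G FRET substrate incubation at room temperature.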
Peroxisome proliferator-activated receptor gamma (Homo sapiens), sequence (P37231 whole entry, looked up): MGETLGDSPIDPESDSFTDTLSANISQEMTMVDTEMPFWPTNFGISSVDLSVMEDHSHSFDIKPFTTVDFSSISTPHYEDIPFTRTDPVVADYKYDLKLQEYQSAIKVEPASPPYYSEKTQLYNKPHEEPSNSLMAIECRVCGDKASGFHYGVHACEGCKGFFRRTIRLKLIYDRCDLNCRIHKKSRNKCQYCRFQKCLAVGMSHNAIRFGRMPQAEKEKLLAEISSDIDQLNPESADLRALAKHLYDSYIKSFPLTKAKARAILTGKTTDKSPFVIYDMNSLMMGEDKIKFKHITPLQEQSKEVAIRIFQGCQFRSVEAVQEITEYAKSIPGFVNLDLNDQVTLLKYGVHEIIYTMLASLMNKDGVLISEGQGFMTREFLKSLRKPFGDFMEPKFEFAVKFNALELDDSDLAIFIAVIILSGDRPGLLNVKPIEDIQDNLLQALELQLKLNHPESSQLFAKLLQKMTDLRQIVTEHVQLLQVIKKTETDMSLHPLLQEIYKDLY

Assay [3] shares this target. The assay is described as follows: qHTS assay to identify small molecule antagonists of the peroxisome proliferator-activated receptor gamma (PPARg) signaling pathway (AID 743191; calls by dose curve; also: nearly all actives have a fitted effect of over 30% in size; also: potency is read from the fitted curve at half-maximal effect). The method in brief: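 Beta-lactamase reporter under UAS control in HEK293H PPARg-bla cells; compound treatment 17 h at 37C. Read-out: fluorescence intensity after 1 h room-temperature incubation with LiveBLAzer B/G FRET substrate.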

Assay [4] in a line: qHTS assay to identify small molecule antagonists of the peroxisome proliferator-activated receptor gamma (PPARg) signaling pathway - cell viability counter screen (AID 743194). Also: nearly all actives have a fitted effect of over 55% in size. The following applies: Potency: co-treated with 50 nM rosiglitazone unless noted. A digest of the protocol: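 Viability was measured as CellTiter-Glo luminescence in GeneBLAzer PPARg UAS-bla HEK293H cells. These cells had been exposed 17 h at 37 C to compounds together with rosiglitazone at 50 nM final, with the beta-lactamase readout taken in the same wells.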

Assay [5] can be described thus: qHTS assay for small molecule agonists of the antioxidant response element (ARE) signaling pathway (AID 743202; active = well fitted activation curve with a large enough effect in the signal ratio in the repeat runs, not every such curve was filed as active; the % refers to the signal ratio; also: potency is read from the fitted curve at half-maximal effect). A digest of the protocol: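 Beta-lactamase reporter activity, read as fluorescence intensity, reflects ARE/Nrf2 pathway induction in HepG2 cells after 16 h compound exposure at 37 C; substrate loading was 2 h at room temperature.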
The nature of assay [6]: qHTS assay for small molecule agonists of the antioxidant response element (ARE) signaling pathway - cell viability counter screen (AID 743203; calls by dose curve; also: nearly all actives have a fitted effect of over 55% in size). The method in brief: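 Parallel cytotoxicity read-out for the ARE-bla screen: HepG2 reporter cells, 16 hrs with compounds, then CellTiter-Glo luminescence.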
Assay [7] is described as follows: qHTS assay for small molecule activators of the heat shock response signaling pathway - cell viability counter screen (AID 743209). Also: nearly all actives have a fitted effect of over 50% in size. A digest of the protocol: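 To flag cytotoxic compounds, HSE-bla HeLa cells plated at 1500 cells/well were dosed for 5 h at 37 C, followed by the reporter FRET read and then CellTiter-Glo, with luminescence recorded 30 min after reagent addition.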

Assay [8] can be described thus: qHTS assay to identify small molecule agonists of the peroxisome proliferator-activated receptor delta (PPARd) signaling pathway - cell viability counter screen (AID 743211). Also: nearly all actives have a fitted effect of over 55% in size. A digest of the protocol: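 In the same wells used for beta-lactamase reporter measurement, cytotoxicity is scored by CellTiter-Glo. HEK293H PPARd-bla cells receive compound for 17 h at 37C following a 5 h settling period.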

The target in assay [9] is Peroxisome proliferator-activated receptor delta (Homo sapiens) (UniProt Q03181). The assay is described as follows: qHTS assay to identify small molecule agonists of the peroxisome proliferator-activated receptor delta (PPARd) signaling pathway (AID 743212; calls by dose curve;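 also: HEK293H cells with PPARd UAS beta-lactamase reporter GeneBLAzer system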). The method in brief:
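Steps: seed PPARd-bla HEK293H cells; incubate 5 h, 37 C, 5% CO2; add compounds in DMSO; incubate, 37 C; add LiveBLAzer B/G FRET substrate; hold 2 h at room temperature; measure fluorescence.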

Assay [10] is described as follows: qHTS assay to identify small molecule antagonists of the peroxisome proliferator-activated receptor delta (PPARd) signaling pathway - cell viability counter screen (AID 743213). Also: nearly all actives have a fitted effect of over 50% in size. The method in brief:
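PPARd-bla HEK293H cells (3000/well) got compound plus 300 nM L165041 agonist for 17 h at 37 C. Viability in the same wells came from CellTiter-Glo luminescence after 30 min at room temperature.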

In assay [11] the target is Peroxisome proliferator-activated receptor delta (Homo sapiens) (UniProt Q03181). The assay is described as follows: qHTS assay to identify small molecule antagonists of the peroxisome proliferator-activated receptor delta (PPARd) signaling pathway (AID 743215; active = well fitted inhibition curve with a large enough effect in the signal ratio in the repeat runs, not every such curve was filed as active; the % refers to the signal ratio;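 also: cells stimulated with agonist L165041 at 300 nM final during compound exposure; series mostly up to about 62 µM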). The method in brief:
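Screen format: qHTS, antagonist mode. HEK293H PPARd-bla cells received compound and 300 nM L165041 (final), 17 h, 37 C. Beta-lactamase detected via FRET substrate fluorescence, 2 h, room temperature.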

The target of assay [12] is Bile acid receptor (Homo sapiens) (UniProt Q96RI1). Description: qHTS assay to identify small molecule antagonists of the farnesoid-X-receptor (FXR) signaling pathway (AID 743217; active = well fitted inhibition curve with a large enough effect in the signal ratio in the repeat runs, not every such curve was filed as active; the % refers to the signal ratio). The method in brief: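 Quantitative HTS, beta-lactamase reporter format: FXR-UAS-bla HEK 293T cells co-treated 16 h at 37 °C with compounds and 50 uM final chenodeoxycholic acid, then read by B/G FRET fluorescence.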
Bile acid receptor (Homo sapiens), sequence (Q96RI1 whole entry, looked up): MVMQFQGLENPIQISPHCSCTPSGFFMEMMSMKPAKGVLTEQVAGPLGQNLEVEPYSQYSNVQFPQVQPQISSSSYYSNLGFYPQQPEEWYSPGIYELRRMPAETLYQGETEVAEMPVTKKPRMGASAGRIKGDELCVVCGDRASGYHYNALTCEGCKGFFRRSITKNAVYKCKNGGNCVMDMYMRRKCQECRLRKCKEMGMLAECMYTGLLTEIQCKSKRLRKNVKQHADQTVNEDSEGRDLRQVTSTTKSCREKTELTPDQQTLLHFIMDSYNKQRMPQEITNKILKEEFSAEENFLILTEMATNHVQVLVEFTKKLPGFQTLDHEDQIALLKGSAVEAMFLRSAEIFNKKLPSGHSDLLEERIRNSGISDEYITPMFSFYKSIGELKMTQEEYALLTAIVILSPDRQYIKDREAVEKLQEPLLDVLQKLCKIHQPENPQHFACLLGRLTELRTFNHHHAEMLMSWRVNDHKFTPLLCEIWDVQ

Assay [13] in a line: qHTS assay to identify small molecule agonists of the farnesoid-X-receptor (FXR) signaling pathway - cell viability counter screen (AID 743218). Also: nearly all actives have a fitted effect of over 45% in size. A digest of the protocol: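 Same-well cytotoxicity check on FXR-UAS-bla HEK 293T cells: 5 h attachment, 16 h compound at 37 C, CellTiter-Glo luminescence read at room temperature after 30 min.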
Assay [14] has as its target Bile acid receptor (Homo sapiens) (UniProt Q96RI1). Description: qHTS assay to identify small molecule agonists of the farnesoid-X-receptor (FXR) signaling pathway (AID 743220; active = well fitted activation curve with a large enough effect in the signal ratio in the repeat runs, not every such curve was filed as active; the % refers to the signal ratio). The method in brief:
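FXR-UAS-bla HEK 293T cells carrying a UAS-driven beta-lactamase reporter were plated for 5 h at 37C/5% CO2, then exposed to DMSO-dissolved Tox21 10K compounds for 16 h at 37C. A LiveBLAzer B/G FRET substrate was loaded for 2 h at room temperature before fluorescence reading.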

Assay [15] can be described thus: qHTS assay to identify small molecule antagonists of the farnesoid-X-receptor (FXR) signaling pathway - cell viability counter screen (AID 743221; active = well fitted cell-killing curve with a large enough effect in the repeat runs, not every such curve was filed as active; also: nearly all actives have a fitted effect of over 50% in size). A digest of the protocol:
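Here viability was scored by luminescence after CellTiter-Glo addition to wells already read for beta-lactamase. Prior treatment: compound plus CDCA (50 uM final), 16 h, 37 C, HEK 293T FXR-bla cells.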

For assay [16], the target named is Vitamin D3 receptor (Homo sapiens) (UniProt P11473). Description: qHTS assay to identify small molecule antagonists of the vitamin D receptor (VDR) signaling pathway (AID 743223; active = well fitted inhibition curve with a large enough effect in the signal ratio in the repeat runs, not every such curve was filed as active; the % refers to the signal ratio). The method in brief: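 Inhibition of agonist-driven VDR signalling is scored in VDR-bla cells: 3 nM final 1alpha,25-dihydroxyvitamin D3 plus compound, 16 h at 37C, then beta-lactamase detection by FRET substrate fluorescence after 2 h.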
Vitamin D3 receptor (Homo sapiens), sequence (P11473 whole entry, looked up): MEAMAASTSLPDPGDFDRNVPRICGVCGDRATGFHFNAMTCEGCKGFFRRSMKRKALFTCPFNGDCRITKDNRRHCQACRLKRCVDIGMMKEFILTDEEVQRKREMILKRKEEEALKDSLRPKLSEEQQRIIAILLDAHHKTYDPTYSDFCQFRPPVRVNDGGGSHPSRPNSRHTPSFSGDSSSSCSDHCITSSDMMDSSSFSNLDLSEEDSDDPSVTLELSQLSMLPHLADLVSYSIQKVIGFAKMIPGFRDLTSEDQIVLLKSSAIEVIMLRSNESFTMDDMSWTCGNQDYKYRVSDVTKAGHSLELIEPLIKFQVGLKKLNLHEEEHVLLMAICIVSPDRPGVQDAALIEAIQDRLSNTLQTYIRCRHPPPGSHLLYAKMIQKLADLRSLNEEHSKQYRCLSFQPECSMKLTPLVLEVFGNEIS

Assay [17] can be described thus: qHTS assay to identify small molecule agonists of the vitamin D receptor (VDR) signaling pathway - cell viability counter screen (AID 743224). Also: series mostly up to about 63 µM; nearly all actives have a fitted effect of over 50% in size. A digest of the protocol:
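Counter screen for cytotoxicity: VDR-bla cells at 2,000 cells/well, 16 h compound exposure, then CellTiter-Glo luminescence after the beta-lactamase measurement.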

A short description of assay [18]: qHTS assay to identify small molecule agonists of the NFkB signaling pathway - cell viability counter screen (AID 1159515; calls by dose curve; also: series mostly up to about 61 µM; nearly all actives have a fitted effect of over 55% in size). A digest of the protocol: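 Counter screen run alongside the NFkB-bla agonist assay: ME-180 reporter cells exposed to compounds for 5 hr, then lysed with CellTiter-Glo in the same wells. Luminescence, read after 30 min, reflects viable cells.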

Assay [19] is described as follows: qHTS assay for small molecule activators of the heat shock response signaling pathway (AID 743210; active = well fitted activation curve with a large enough effect in the signal ratio in the repeat runs, with a control signal flat, not every such curve was filed as active; the % refers to the signal ratio;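 also: HeLa cells with beta-lactamase reporter driven by heat shock elements; series mostly up to about 63 µM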). A digest of the protocol: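 Fluorescence from a cleaved B/G FRET substrate (2.5 h, room temp) reports HSE-driven beta-lactamase in HeLa cells treated 5 h at 37 C with DMSO-dissolved compounds.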
Assay [20] is described as follows: qHTS assay to identify small molecule antagonists of the vitamin D receptor (VDR) signaling pathway - cell viability counter screen (AID 743225). Also: nearly all actives have a fitted effect of over 50% in size. The method in brief:
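Compounds were pinned onto VDR-bla HEK 293T cells together with 1-alpha,25-dihydroxyvitamin D3 at 3 nM final. After 16 h at 37C and 5% CO2 plus the reporter readout, cell viability was measured by CellTiter-Glo luminescence (30 min, room temperature).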

Molecules are shown by their SMILES. Values joined by “and” are separate entries in the source; they are usually repeats but may differ in a detail not shown here. Identical values can stand only once. Results filed as inconclusive are left out. A structure can be active in one record and inactive in another. Active and inactive are the calls of the source. Unless noted, calls follow the shape of the dose curve; as a rule, active = well fitted curve in the direction sought with a large enough effect in the repeat runs; inconclusive = weak or mixed curves; inactive = no such curve, though single readings can be large; an effect the other way counts as inactive or inconclusive.

Peroxisome proliferator-activated receptor delta (Homo sapiens), sequence (Q03181 whole entry, looked up): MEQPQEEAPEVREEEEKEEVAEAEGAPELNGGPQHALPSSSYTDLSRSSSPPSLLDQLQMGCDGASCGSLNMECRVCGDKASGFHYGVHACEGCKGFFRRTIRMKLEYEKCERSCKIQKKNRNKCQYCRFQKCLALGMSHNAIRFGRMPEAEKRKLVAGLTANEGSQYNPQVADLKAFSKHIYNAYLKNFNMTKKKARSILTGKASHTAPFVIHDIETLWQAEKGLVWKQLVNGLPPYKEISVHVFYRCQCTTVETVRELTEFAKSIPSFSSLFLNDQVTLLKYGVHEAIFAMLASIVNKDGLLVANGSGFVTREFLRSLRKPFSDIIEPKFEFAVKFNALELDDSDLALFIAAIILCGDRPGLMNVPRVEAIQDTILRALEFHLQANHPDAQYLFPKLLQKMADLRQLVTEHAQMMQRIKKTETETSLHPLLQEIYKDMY

For `O=P1(N(CCCl)CCCl)NCCCO1` (stereo not given), the Potency result in assay [1], in assay [3], in assay [4], in assay [5], in assay [6] and in assay [7] was “inactive” in each case. The Potency result in [8], in assay [10], in assay [12], in assay [13], in assay [15] and in assay [16] was “inactive” in each case. Further, the Potency result in assay [17] and in [18] was “inactive” in each case. Further, the outcome in [2], in assay [9], in assay [11] and in assay [14] was inactive.
For `OCCOc1ccccc1`, the Potency result in assay [1], in [3], in [4], in assay [5], in assay [6] and in assay [7] was “inactive” in each case. In addition, the Potency entry in assay [8], in [10], in assay [12], in assay [13], in assay [15] and in assay [16] was “inactive” in each case. Besides, the Potency entry in assay [17] and in assay [18] was “inactive” in each case. The compound was called inactive in assay [2], in assay [19], in assay [9], in [11] and in assay [14].
Consider `Cc1cc(-c2ccc(N)c(C)c2)ccc1N`, for which the Potency result in [1], in [3], in assay [4], in assay [6], in assay [7] and in [8] was “inactive” each time. Further, the Potency result in assay [10], in [13], in assay [15], in assay [16], in [17] and in assay [18] was “inactive” each time. Moreover, the compound was called inactive in [2] and in assay [19]. Also, the Potency in [5] was 8.73 µM (active).
Take `Nc1ccc(-c2ccc(N)c(Cl)c2)cc1Cl`: the Potency result in [1], in [4], in assay [6], in assay [8], in assay [10] and in assay [13] was “inactive” each time. The Potency result in assay [15], in assay [16], in assay [17] and in assay [18] was “inactive” each time. The outcome in [2] was inactive. Moreover, the Potency result was “inactive and 49 µM (active)” in assay [3]; 1.38 µM (active) and 2.02 µM (active) and 1.72 µM (active) in assay [5].
For `COc1ccccc1N`, the Potency result in assay [1], in [3], in assay [4], in [5], in [6] and in assay [7] was “inactive” each time. The Potency result in assay [8], in assay [10], in [13], in assay [15], in assay [17] and in assay [20] was “inactive” each time. In [18], the Potency result was “inactive”. Further, the compound was classed as inactive in assay [2] and in [19].
For `Nc1ccc(-c2ccc(N)cc2)cc1`, the Potency entry in assay [1], in [3], in [4], in assay [5], in assay [6] and in assay [7] was “inactive” in each case. In addition, the Potency result in assay [8], in assay [10], in assay [13], in assay [15], in [16] and in assay [17] was “inactive” in each case. In addition, the Potency entry in assay [18] was “inactive”. The call in [2] and in assay [19] was inactive.
Consider `C1CCC(NC2CCCCC2)CC1`, for which the Potency result in [1], in [3], in assay [4], in assay [5], in assay [6] and in [8] was “inactive” each time. Besides, the Potency result in assay [10], in assay [13], in [15], in [16], in assay [17] and in assay [18] was “inactive” throughout. Besides, the outcome in assay [2], in [19], in [9] and in assay [11] was inactive.
Take `Nc1ccccc1`: the Potency entry in assay [1], in [3], in [4], in [5], in assay [6] and in assay [8] was “inactive” each time. In addition, the Potency entry in assay [10], in [13], in assay [15], in assay [16], in assay [17] and in assay [18] was “inactive” throughout. Further, the outcome in assay [2] and in assay [19] was inactive.

The record behind these values is PubChem BioAssay (Tox21).
